This passage reports growth results from PubChem BioAssay (NCI).

Holding throughout (assay): NCI-60 one-dose screen, 48 h (100 = growth as untreated, 0 = no growth, -100 = all killed)
The subject of assay [1] is HCT-15 colon. Conditions: 10 µM unless noted.
For assay [2], the system named is HT29 colon. Conditions: 10 µM unless noted.
For assay [3], the system named is SNB-75 CNS. Conditions: 10 µM unless noted.
Assay [4] has as its system SNB-19 CNS. Conditions: 10 µM unless noted.
Assay [5] has as its system U251 CNS. The conditions noted are these: 10 µM unless noted.
Assay [6] deals with PC-3 prostate. Conditions: 10 µM unless noted.
In assay [7] the test system is SK-MEL-5 melanoma. The conditions noted are these: 10 µM unless noted.
In assay [8] the test system is UACC-62 melanoma. The conditions noted are these: 10 µM unless noted.
Assay [9] deals with LOX IMVI melanoma. The conditions noted are these: 10 µM unless noted.
The test system of assay [10] is SK-MEL-28 melanoma. The conditions noted are these: 10 µM unless noted.
Assay [11] concerns EKVX NSCLC. The conditions noted are these: 10 µM unless noted.
For assay [12], the system named is SN12C renal. Conditions: 10 µM unless noted.
Assay [13] relates to UO-31 renal. Conditions: 10 µM unless noted.
Assay [14] has as its system TK-10 renal. The conditions noted are these: 10 µM unless noted.
The subject of assay [15] is ACHN renal. The conditions noted are these: 10 µM unless noted.
In assay [16] the test system is CAKI-1 renal. The conditions noted are these: 10 µM.
Assay [17] has as its system A498 renal. Conditions: 10 µM unless noted.
Assay [18] relates to CCRF-CEM leukemia. The conditions noted are these: 10 µM unless noted.
Assay [19] concerns SK-MEL-2 melanoma. Conditions: 10 µM unless noted.
The subject of assay [20] is MOLT-4 leukemia. The conditions noted are these: 10 µM unless noted.

The panel holds about 83,000 compounds, 20% with a hit somewhere; the sample as a whole holds those more often.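 How to read the values: 0–100, growth inhibition (40 = 60% inhibited); 0, no net growth; -100 to 0, cell death (-40 = 40% of starting cells died; -100 = all dead).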 A number with no mark means an inactive call. Active and inactive are the calls of the source. How the source made its calls: active means growth percent below 10; inactive means the rest.

With `COc1cc2c3c(n(CCCNC4CCCCC4)c(=O)c2cc1OC)-c1cc2c(cc1C3=O)OCO2`, the growth is -68.7% (active) in assay [1]; -69.2% (active) in assay [2]; 80.6% in [3]; 2.72% (active) in assay [4]; -91.1% (active) in [5]; -83.6% (active) in [6]. Also, the growth was 97.2% in assay [7]; 81% in assay [8]; -76.7% (active) in assay [9]; 97% in assay [10]; -65.3% (active) in assay [11]; -70.3% (active) in assay [12]. Moreover, the growth in [13] was 84.5%; in assay [14], -95% (active); in assay [15] it was -6.15% (active); in assay [16], 73.9%; in assay [17] it was 86.2%; in assay [18], -25.3% (active).
Turning to `Clc1ccccc1/C=C/c1nn2c(-c3ccncc3)nnc2s1`, the growth in [1] is 96.4%; in [2], 111%; in [3] it was 105%; in assay [4] it was 99.6%; in [5], 106%; in assay [6], 97.2%. For the same compound, the growth in [7] was 99.3%; in assay [8], 94.3%; in assay [9] it was 98.1%; in assay [10], 103%; in assay [11], 94.2%; in [12] it was 103%. Further, the growth was 93.1% in assay [13]; 126% in assay [14]; 104% in assay [15]; 87.9% in assay [16]; 95.2% in assay [17]; 97.6% in assay [18].
As for `C=CCn1c(SCC(=O)Nc2cccc(C(=O)/C=C/c3ccccc3)c2)nc2ccccc2c1=O`, the growth in assay [1] is 57.9%; in assay [2], 14.7%; in assay [3], 82.1%; in [4] it was 77.1%; in [5], 46.7%; in assay [6] it was 77.4%. The growth was 98.6% in assay [7]; 86.3% in assay [8]; 24.4% in assay [9]; 95.4% in assay [10]; 99.3% in assay [11]; 91.1% in assay [12]. Further, the growth is 67.4% in assay [13]; 116% in assay [14]; 93.9% in assay [15]; 80.1% in [16]; 92.9% in assay [17]; 72.1% in assay [18].
`COc1ccc([C@H]2[C@H](O)C(=O)N2c2cc(OC)c(OC)c(OC)c2)cc1O`: the growth is 1.4% (active) in assay [1]; -18.4% (active) in assay [2]; 45.3% in [3]; 29% in [4]; 1.09% (active) in assay [5]; 8.59% (active) in [6]. Besides, the growth in assay [7] was 0.345% (active); in [8] it was 27.9%; in assay [9] it was 17.1%; in assay [10], 62%; in assay [11], 51.2%; in assay [12], 24.6%. In addition, the growth in assay [13] is 32.6%; in assay [14] it was 81.1%; in assay [15] it was 28.1%; in assay [16] it was 28.9%; in assay [17], -16% (active); in assay [18], 16.1%.
Take `C/C(Cc1ccc(Cl)cc1)=C(/c1ccccc1)c1ccc(OCCN)cc1`: the growth in assay [1] is 101%; in [2], 102%; in assay [3], 98.2%; in [4] it was 92.9%; in assay [5], 100%; in assay [6], 99%. The growth is 99.1% in assay [7]; 91.7% in assay [8]; 98% in assay [9]; 96% in [10]; 98.7% in assay [11]; 103% in assay [12]. Moreover, the growth in assay [13] is 89.7%; in assay [14], 100%; in assay [15], 99.4%; in assay [16] it was 92.5%; in assay [17], 95.8%; in assay [18] it was 110%.
As for `COc1ccc(/C(C)=C(\c2ccc(Cl)cc2)c2ccc(OCCN)cc2)cc1`, the growth in assay [1] is 40.5%; in assay [2], 0.975% (active); in assay [3] it was 88.9%; in [4], 87.8%; in [5], 61.9%; in [6], 78.9%. The growth in assay [7] was 96.7%; in assay [8], 98.5%; in [9] it was 0.915% (active); in [10], 86.1%; in [11], 87.2%; in assay [12] it was 78.3%. Moreover, the growth in assay [13] is 60.8%; in assay [14], 119%; in [15], 84.9%; in [16], 67.3%; in assay [17], 90.1%; in assay [18] it was 66.1%.
For the compound `COc1cnc2c(c1)C(=O)c1c-2n(CCCNCC2CC2)c(=O)c2cc(F)ccc12`, the growth is 0.625% (active) in assay [1]; -62.7% (active) in [2]; -7.63% (active) in assay [3]; 4.94% (active) in assay [4]; -50.4% (active) in assay [5]; 9.61% (active) in [6]. Moreover, the growth in assay [7] was -82.8% (active); in assay [8], -56.2% (active); in assay [9] it was -59.4% (active); in assay [10] it was 22.8%; in assay [11], 13.3%; in assay [12], 0.563% (active). For the same compound, the growth was -81.7% (active) in [13]; -32.9% (active) in assay [14]; -62% (active) in [15]; -27.2% (active) in [16]; -31% (active) in assay [17]; -2.04% (active) in [18].
Regarding `CCN1C(=O)N(CC)C2SC(N/N=C/c3ccccc3F)=NC21` (stereo not given), the growth in assay [1] was 16.2%; in assay [2], 0.675% (active); in assay [3], 21.5%; in assay [4], 24.6%; in assay [5], 16.4%; in [6], 29.8%. The growth in [7] was 11.1%; in [8] it was 37.6%; in assay [9], 15.6%; in assay [10], 54.8%; in [19], 12%; in [12] it was 34.6%. In addition, the growth was 50.2% in assay [13]; 87.7% in assay [14]; 34.4% in assay [15]; 31.3% in assay [16]; -22.1% (active) in assay [17]; 20% in assay [18]. Also, the growth in assay [20] is 15.5%.
